Data from PubChem BioAssay (Tox21).
“And” between values parts separate entries of the source, which are not always exact repeats. Equal values may be shown once. Results filed as inconclusive are left out. Where a structure was tested more than once in an assay, its records may differ in their call. The source made the active and inactive calls. Calls come from the whole dose curve; as a rule, active = well fitted curve in the direction sought with a large enough effect in the repeat runs; inconclusive = weak or mixed curves; inactive = no such curve, though single readings can be large; an effect the other way counts as inactive or inconclusive.

Experiments:
[1] = qHTS RealTime-Glo MT Cell Viability Assay in HEK293 cells - 32 hour (AID 1224868); note: nearly all actives have a fitted effect of over 50% in size; note: potency is the fitted concentration of half-maximal effect
How it was run: (§1)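 Reads taken at 0, 8, 16, 24, 32 and 40 h from the same wells. HEK293 cells (600/well) carried RealTime-Glo reagents from seeding, with compound added after a 5 h settle at 37 C.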

[2] = A CellTox Green Cytotoxicity Assay to monitor cytotoxicity in HEK293 cells - 0 hour (AID 1224869); note: nearly all actives have a fitted effect of over 50% in size; note: potency is the fitted concentration of half-maximal effect
How it was run: (§2)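 Read-out: fluorescence of a cell-impermeant cyanine dye staining DNA of dead cells, proportional to cytotoxicity. HEK293, 600 cells/well with reagent, compound (23 nL DMSO) added after 5 h; reads at 0, 8, 16, 24, 32, 40 h.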

[3] = qHTS RealTime-Glo MT Cell Viability Assay in HepG2 cells - 40 hour (AID 1224870); note: nearly all actives have a fitted effect of over 50% in size
How it was run: (§3)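 HepG2 cells (600/well) mixed with RealTime-Glo MT reagent, settled 5 h at 37 C/5% CO2 before compound addition. Nonlytic NanoLuc luminescence from viable-cell prosubstrate reduction read repeatedly during 40 h treatment at 37 C.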

[4] = A CellTox Green Cytotoxicity Assay to monitor cytotoxicity in HEK293 cells - 40 hour (AID 1224871); note: nearly all actives have a fitted effect of over 45% in size; note: potency is the fitted concentration of half-maximal effect
How it was run: as §2

[5] = qHTS RealTime-Glo MT Cell Viability Assay in HEK293 cells - 16 hour (AID 1224872); note: top concentration of the series differs between compounds; nearly all actives have a fitted effect of over 50% in size
How it was run: as §1

[6] = qHTS RealTime-Glo MT Cell Viability Assay in HepG2 cells - 8 hour (AID 1224873); note: nearly all actives have a fitted effect of over 55% in size
How it was run: as §3

[7] = qHTS RealTime-Glo MT Cell Viability Assay in HEK293 cells - 40 hour (AID 1224874); settings: RealTime-Glo luminescence; max response: stronger effect = lower value; note: nearly all actives have a fitted effect of over 50% in size; note: potency is the fitted concentration of half-maximal effect
How it was run: (§4)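 Luminescence readout at each listed time point; HEK293, 600 cells/well, RealTime-Glo MT reagent added with cells; compounds pinned (23 nL in DMSO) after 5 h at 37 C; continuous culture at 37 C.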

[8] = qHTS RealTime-Glo MT Cell Viability Assay in HepG2 cells - 32 hour (AID 1224877); note: nearly all actives have a fitted effect of over 55% in size
How it was run: (§5)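 HepG2 suspension premixed with RealTime-Glo reagents is plated at 600 cells per well and left 5 h at 37 C/5% CO2. Compounds in DMSO then go in, and bioluminescence reflecting viable cell number is recorded over 40 h.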

[9] = A CellTox Green Cytotoxicity Assay to monitor cytotoxicity in HepG2 cells - 24 hour (AID 1224878); note: nearly all actives have a fitted effect of over 45% in size; note: potency is the fitted concentration of half-maximal effect
How it was run: (§6)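 HepG2, 600 cells/well premixed w/ CellTox Green; 5 h settle, 37 C/5% CO2; pintool cpd add (DMSO); 37 C, 40 h; fluorescence read at 0, 8, 16, 24, 32, 40 h.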

[10] = A CellTox Green Cytotoxicity Assay to monitor cytotoxicity in HepG2 cells - 40 hour (AID 1224879); note: nearly all actives have a fitted effect of over 40% in size; note: potency is the fitted concentration of half-maximal effect
How it was run: as §6

[11] = A CellTox Green Cytotoxicity Assay to monitor cytotoxicity in HEK293 cells - 32 hour (AID 1224881); note: nearly all actives have a fitted effect of over 40% in size; note: potency is the fitted concentration of half-maximal effect
How it was run: as §2

[12] = A CellTox Green Cytotoxicity Assay to monitor cytotoxicity in HepG2 cells - 0 hour (AID 1224882); note: nearly all actives have a fitted effect of over 35% in size; note: potency is the fitted concentration of half-maximal effect
How it was run: as §6

[13] = A CellTox Green Cytotoxicity Assay to monitor cytotoxicity in HepG2 cells - 32 hour (AID 1224883); note: nearly all actives have a fitted effect of over 50% in size; note: potency is the fitted concentration of half-maximal effect
How it was run: as §6

[14] = A CellTox Green Cytotoxicity Assay to monitor cytotoxicity in HEK293 cells - 8 hour (AID 1224884); note: nearly all actives have a fitted effect of over 35% in size; note: potency is the fitted concentration of half-maximal effect
How it was run: as §2

[15] = A CellTox Green Cytotoxicity Assay to monitor cytotoxicity in HepG2 cells - 16 hour (AID 1224876); note: nearly all actives have a fitted effect of over 45% in size; note: potency is the fitted concentration of half-maximal effect
How it was run: as §6

[16] = A CellTox Green Cytotoxicity Assay to monitor cytotoxicity in HEK293 cells - 24 hour (AID 1224875); note: series mostly up to about 77 µM; nearly all actives have a fitted effect of over 45% in size
How it was run: as §2

[17] = qHTS RealTime-Glo MT Cell Viability Assay in HEK293 cells - 0 hour (AID 1224880)
How it was run: as §4

[18] = qHTS RealTime-Glo MT Cell Viability Assay in HepG2 cells - 24 hour (AID 1224867); note: nearly all actives have a fitted effect of over 50% in size
How it was run: as §5
% is set by controls: 0 for no effect and ±100 for the full control effect.

C=CCO
inactive and 43.6 µM (active): Potency [2]
inactive: Potency [1] | outcome [3] | outcome [5] | outcome [6] | max response [7] 4.57% and 0.311% | outcome [8]
inactive and 27.5 µM (active): Potency [14]
inactive and 34.7 µM (active): Potency [4]
inactive and 38.9 µM (active): Potency [11] | Potency [12]
inactive and 24.5 µM (active): Potency [9] | Potency [10] | Potency [13]

CCCC1COC(Cn2cncn2)(c2ccc(Cl)cc2Cl)O1 (stereo unspecified)
active: Potency [1] 22.3 µM and 24.5 µM | Potency [7] 25 µM and 21.9 µM
inactive: Potency [2] | outcome [3] | outcome [6] | Potency [15] | outcome [8] | Potency [9] | Potency [12] | Potency [14]
49.9 µM (active) and inactive: Potency [11]

Oc1ccccc1Cl
inactive: Potency [1] | Potency [2] | outcome [3] | Potency [4] | outcome [5] | outcome [6] | max response [7] 9.22% and 18.7% | Potency [16] | outcome [8] | Potency [9] | Potency [10] | Potency [11] | Potency [12] | Potency [13] | Potency [14]

O=[N+]([O-])c1ccc([As](=O)(O)O)cc1
inactive: Potency [1] | Potency [2] | outcome [3] | Potency [4] | outcome [5] | max response [7] 0.69% and 11.7% | Potency [16] | Potency [15] | outcome [8] | Potency [9] | Potency [10] | Potency [11] | Potency [12] | Potency [13] | Potency [14]

CCCCN(CC)C(=O)SCCC
inactive and 19.5 µM (active): Potency [1]
inactive: Potency [2] | outcome [3] | Potency [4] | outcome [5] | outcome [6] | max response [7] 0.284% | Potency [16] | Potency [15] | outcome [8] | Potency [9] | Potency [10] | outcome [17] | Potency [11] | Potency [12] | Potency [13] | Potency [14]

c1ccc(-c2ccccc2)cc1
49.4 µM (active) and inactive: Potency [10]
inactive: Potency [1] | Potency [2] | outcome [3] | Potency [4] | outcome [5] | outcome [6] | max response [7] -0.911% and -11.7% | Potency [16] | Potency [15] | outcome [8] | Potency [9] | Potency [11] | Potency [12] | Potency [13] | Potency [14]

Cc1ccccc1O
inactive: outcome [18] | Potency [1] | Potency [2] | outcome [3] | Potency [4] | outcome [5] | max response [7] 2.91% and -0.867% | Potency [16] | Potency [15] | outcome [8] | Potency [9] | Potency [10] | Potency [11] | Potency [12] | Potency [13] | Potency [14]

Cc1ccc([N+](=O)[O-])cc1C
inactive: Potency [1] | Potency [2] | outcome [3] | Potency [4] | outcome [5] | outcome [6] | max response [7] -0.25% and 2.38% | Potency [16] | Potency [15] | outcome [8] | Potency [9] | Potency [10] | outcome [17] | Potency [11] | Potency [12] | Potency [13] | Potency [14]

Cc1ccc(N)cc1Cl
inactive: Potency [1] | Potency [2] | outcome [3] | Potency [4] | outcome [5] | max response [7] -5.66% and 1.08% | Potency [16] | outcome [8] | Potency [9] | Potency [10] | outcome [17] | Potency [11] | Potency [12] | Potency [13] | Potency [14]

CC(C)(Cl)Cl
inactive: Potency [1] | Potency [2] | outcome [3] | Potency [4] | outcome [5] | outcome [6] | max response [7] 0.337% and 2.87% | Potency [16] | outcome [8] | Potency [9] | Potency [10] | outcome [17] | Potency [11] | Potency [12] | Potency [13] | Potency [14]

C#CCN(C)[C@H](C)Cc1ccccc1
inactive: Potency [1] | Potency [2] | outcome [3] | Potency [4] | outcome [5] | outcome [6] | max response [7] 3.52% and 3.78% | Potency [16] | outcome [8] | Potency [9] | Potency [10] | outcome [17] | Potency [11] | Potency [12] | Potency [13] | Potency [14]

NCCc1ccc(O)cc1
inactive: outcome [18] | Potency [1] | Potency [2] | outcome [3] | Potency [4] | outcome [5] | max response [7] -18.4% and 1.96% | Potency [16] | outcome [8] | Potency [9] | Potency [10] | outcome [17] | Potency [11] | Potency [12] | Potency [13] | Potency [14]

O=Cc1cccc(Oc2ccccc2)c1
inactive: Potency [1] | Potency [2] | outcome [3] | Potency [4] | outcome [5] | outcome [6] | max response [7] -18.5% and 0.95% | Potency [16] | Potency [15] | outcome [8] | Potency [9] | Potency [10] | Potency [11] | Potency [12] | Potency [13] | Potency [14]

C1CN2CCN1CC2
inactive: outcome [18] | Potency [1] | outcome [3] | outcome [5] | max response [7] 1.08% and 21.8% | outcome [8] | outcome [17]
inactive and 17.4 µM (active): Potency [4]
inactive and 21.9 µM (active): Potency [2] | Potency [15] | Potency [9] | Potency [10] | Potency [11] | Potency [12] | Potency [13] | Potency [14]

[N-]=[N+]=[N-]
inactive: outcome [18] | Potency [1] | Potency [2] | outcome [3] | Potency [4] | outcome [5] | max response [7] -10.7% and 2.12% | Potency [16] | outcome [8] | Potency [9] | Potency [10] | Potency [11] | Potency [12] | Potency [13] | Potency [14]
